This is a sample that favours compounds with a hit; in the whole collection about 12% have one here.
JMJD2A Tudor inh: blocks the human JMJD2A Tudor domain; O75164; AlphaScreen JMJD2A-Tudor / H3K4me3 peptide binding; Potency, µM (top dose mostly 114 µM), without a hit: at the highest dose activity change, negative = inhibition, usual class: inhibitors; hit rate 4.4% among 390,000; AID 504339; also: % is scaled to controls: 0 for no effect and ±100 for the full control effect; nearly all actives have a fitted effect of over 50% in size
Target sequence (O75164 whole entry, looked up, the tested form may be a part): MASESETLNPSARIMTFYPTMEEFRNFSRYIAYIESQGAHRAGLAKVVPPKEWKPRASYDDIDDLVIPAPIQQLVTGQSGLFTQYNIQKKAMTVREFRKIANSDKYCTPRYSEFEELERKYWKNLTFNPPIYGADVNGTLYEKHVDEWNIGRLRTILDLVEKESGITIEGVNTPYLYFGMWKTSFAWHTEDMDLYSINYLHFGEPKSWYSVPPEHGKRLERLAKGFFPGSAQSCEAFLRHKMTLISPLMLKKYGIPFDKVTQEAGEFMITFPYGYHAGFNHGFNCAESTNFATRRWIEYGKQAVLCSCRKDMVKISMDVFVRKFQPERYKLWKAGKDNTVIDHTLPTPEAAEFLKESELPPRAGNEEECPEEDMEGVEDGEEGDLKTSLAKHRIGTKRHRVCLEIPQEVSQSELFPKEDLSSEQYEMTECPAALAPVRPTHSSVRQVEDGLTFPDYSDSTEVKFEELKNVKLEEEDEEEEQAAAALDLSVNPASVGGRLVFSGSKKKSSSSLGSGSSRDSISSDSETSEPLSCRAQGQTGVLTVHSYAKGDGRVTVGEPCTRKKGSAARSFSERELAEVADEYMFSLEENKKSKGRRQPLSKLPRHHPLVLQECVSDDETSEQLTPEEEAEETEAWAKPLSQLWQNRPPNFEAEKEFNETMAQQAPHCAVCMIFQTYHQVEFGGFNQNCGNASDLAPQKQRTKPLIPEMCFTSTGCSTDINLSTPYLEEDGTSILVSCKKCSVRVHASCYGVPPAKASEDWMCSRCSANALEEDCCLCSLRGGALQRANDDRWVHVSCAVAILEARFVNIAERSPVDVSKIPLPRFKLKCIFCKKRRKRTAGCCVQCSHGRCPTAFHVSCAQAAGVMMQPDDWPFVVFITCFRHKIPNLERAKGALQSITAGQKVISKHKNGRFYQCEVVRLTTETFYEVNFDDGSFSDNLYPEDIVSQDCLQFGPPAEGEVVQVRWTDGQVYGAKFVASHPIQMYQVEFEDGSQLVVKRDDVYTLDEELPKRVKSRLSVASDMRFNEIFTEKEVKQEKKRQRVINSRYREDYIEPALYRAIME
BAZ2B inh: BAZ2B (human) inhibition; Q9UIF8; AlphaScreen BAZ2B-H3K14Ac peptide displacement; Potency, µM (titrated, usually from 114 µM), inactives show at the highest dose activity change, negative = inhibition, hits mostly inhibitors; hit rate 4.4% among 360,000; also: % is scaled to controls: 0 for no effect and ±100 for the full control effect; nearly all actives have a fitted effect of over 60% in size
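Protein-peptide AlphaScreen: BAZ2B 50 nM, b-H3K14Ac 50 nM, 1x PBS pH 7.4 + 0.01% Tween-20. Preincubation 30 min RT; cpd 30 min RT (top 110 uM); beads 20 min RT, light-protected.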
PLK1 PBD inh: PLK1 (human) polo-box domain binding inhibition; Potency, µM, inactives show max response, negative = inhibition, hits mostly inhibitors; P53350; Plk1 PBD binding of FITC phosphopeptide, fluorescence polarization; hit rate 2.8% among 360,000; also: series mostly up to about 57 µM; % is scaled to controls: 0 for no effect and ±100 for the full control effect; nearly all actives have a fitted effect of over 65% in size
G9a block: inhibitors of human histone lysine methyltransferase G9a; Potency, µM (titrated, usually from 102 µM), without a hit: at the top dose activity, negative = inhibition, most hits filed as inhibitors; G9a H3K9 monomethylation, AlphaScreen, 2 h; AID 504332; Q96KQ7; hit rate 8.8% among 350,000; also: % is scaled to controls: 0 for no effect and ±100 for the full control effect; nearly all actives have a fitted effect of over 75% in size
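Methyltransferase reactions run at room temperature for 2 h (20 nM enzyme, 500 nM biotin-H3K9 peptide, 20 uM SAM) after a 15 min compound preincubation; product detected by AlphaScreen beads and anti-H3K9me1 antibody.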
Sfp inh: blocks B. subtilis Sfp PPTase activity; Q9F4F7; Biochemical Sfp PPTase activity, qHTS; hit rate 3.5% among 310,000; Potency, µM, for inactives: largest response in the series, negative = inhibition, hits mostly inhibitors; AID 1490;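 also: the enzyme is Sfp with the accession as filed and its product quenches rhodamine fluorescence; 0% = enzyme reaction without inhibitor and -100% = no enzyme wells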
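Step 1, compound plus 15 nM Sfp-PPTase, 15 min, room temperature. Step 2, add rhodamine-CoA (5 uM) and BHQ-2-YbbR (12.5 uM). Step 3, read 525/598 nm fluorescence at 0 and 30 min.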
HP1b binding inh: inhibitors of HP1-beta chromodomain binding to methylated histone tails; P83916; AlphaScreen HP1-beta / biotin-H3K9me3 peptide binding; Potency, µM (highest dose often 114 µM), without a hit: top-dose activity change, negative = inhibition, actives largely listed as inhibitors; hit rate 0.56% among 390,000; also: nearly all actives have a fitted effect of over 70% in size
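HP1-beta protein (50 nM final) preincubated 30 min at room temperature with biotinylated H3(1-18)K9me3 peptide (50 nM) in PBS pH 7.4, 0.01% Tween-20, then compound added for 30 min. AlphaScreen streptavidin donor/nickel chelate acceptor beads (10 ug/mL final), 30 min dark, luminescence read.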
Active calls of the source: *; [ ] = dose if it differs, or a comment. Calls follow the shape of the dose curve; as a rule, active = well fitted curve in the direction sought with a large enough effect; inconclusive = small, poorly fitted or top-dose-only effect, or another doubt; inactive = no such curve, though single readings can be large; an effect the other way counts as inactive or inconclusive. Potency is read from the fitted curve at half-maximal effect.

What do the screens show for `O=C(c1cc2ccc3cccnc3c2[nH]1)N1CCCCC1`?
JMJD2A Tudor inh: -26.5%; BAZ2B inh: 0.3%[57.1 µM]; G9a block: -18.9%[59 µM]; HP1b binding inh: -13.0%

Results for COc1ccc(-c2csc(Nc3ccccc3)n2)cc1 ?
JMJD2A Tudor inh: -17.9%; BAZ2B inh: inconclusive; PLK1 PBD inh: -11.6%; G9a block: -0.7%[12.7 µM]; Sfp inh: -3.7%; HP1b binding inh: inconclusive

What do the screens show for `O=C(Nc1nc2ccc(F)cc2s1)C1CC(=O)N(c2ccc3c(c2)OCCO3)C1` (centres undefined)?
JMJD2A Tudor inh: -12.2%; BAZ2B inh: -10.5%; PLK1 PBD inh: 1.9%; G9a block: -42.0%[2.33 µM]; HP1b binding inh: 11.5%

How did Cc1ccccc1S(=O)Cc1ccc(C(=O)N2CCN(c3cccc(C)c3C)CC2)o1 (centres undefined) do in these assays?
JMJD2A Tudor inh: -35.2%; BAZ2B inh: inconclusive; G9a block: inconclusive; HP1b binding inh: -8.4%

How did Cc1cccc(OCCNc2cc(N3CCN(C)CC3)ccc2[N+](=O)[O-])c1 do in these assays?
JMJD2A Tudor inh: 39.8µM*; BAZ2B inh: inconclusive; PLK1 PBD inh: -2.3%; G9a block: 17.1%[59 µM]; Sfp inh: -9.8%; HP1b binding inh: 50.1µM*

Results for O=C(O)/C=C\C(=O)Nc1ccc(Oc2ccccc2)cc1 ?
JMJD2A Tudor inh: -14.7%; BAZ2B inh: -21.7%; PLK1 PBD inh: -2.3%; G9a block: inconclusive; Sfp inh: 12.5%; HP1b binding inh: 34.7%

How did COc1ccc(/C=N/NC(=O)c2ccc3c(c2)OCO3)cc1 do in these assays?
JMJD2A Tudor inh: -11.0%; BAZ2B inh: inconclusive; PLK1 PBD inh: -4.2%; G9a block: 79.4µM*; Sfp inh: -4.2%; HP1b binding inh: 25.8%

What do the screens show for `CC1CN(C(=S)c2cccc([N+](=O)[O-])c2)CC(C)O1` (centres undefined)?
JMJD2A Tudor inh: inconclusive; BAZ2B inh: -19.3%; PLK1 PBD inh: inconclusive; G9a block: 6.31µM*; Sfp inh: 50.1µM*; HP1b binding inh: inconclusive

What do the screens show for `CCCN[C@@H](C)C(=O)Nc1ccccc1C`?
G9a block: -40.8%[2.33 µM]; Sfp inh: 14.5%

Results for CC1CCCCN1C(=O)COC(=O)c1ccc(S(C)(=O)=O)c([N+](=O)[O-])c1 (centres undefined) ?
JMJD2A Tudor inh: inconclusive; HP1b binding inh: 50.4%

How did O=C(O)CC/C(=N/NC(=O)CNC(=O)c1ccc2c(c1)OCCO2)c1ccccc1 do in these assays?
JMJD2A Tudor inh: -19.9%; BAZ2B inh: 3.8%; PLK1 PBD inh: -0.5%; G9a block: -9.0%; Sfp inh: 5.0%; HP1b binding inh: -14.8%

What do the screens show for `Cc1ccc2c(CN(C)Cc3ccc(OC(F)F)cc3)cc(=O)oc2c1C`?
JMJD2A Tudor inh: 3.9%; BAZ2B inh: 5.9%; PLK1 PBD inh: -8.5%; G9a block: 47.7%; Sfp inh: 9.5%; HP1b binding inh: 65.8%

What do the screens show for `Cc1cc(C)c(S(=O)(=O)C(C)C)c(=O)[nH]1`?
JMJD2A Tudor inh: -10.0%; BAZ2B inh: -2.1%; PLK1 PBD inh: 23.8µM*; G9a block: 3.1%; Sfp inh: 20.0%; HP1b binding inh: -17.8%

Results for CCN(C(=O)CSc1nc2ccccc2n1CC(=O)N(C)C1CCCCC1)c1ccccc1 ?
JMJD2A Tudor inh: -1.7%; BAZ2B inh: -23.1%; G9a block: -1.0%[59 µM]; HP1b binding inh: 15.8%

What do the screens show for `O=C(CC(=O)Nc1ccccc1C(=O)O)NNC(=O)Cc1ccccc1`?
JMJD2A Tudor inh: inconclusive; BAZ2B inh: -10.6%; PLK1 PBD inh: -8.2%; Sfp inh: -21.1%; HP1b binding inh: 15.7%

What do the screens show for `COc1ccc(/C(O)=C2\C(=O)C(=O)N(c3cc(C)on3)C2c2cccc(OC)c2OC)cc1C` (centres undefined)?
JMJD2A Tudor inh: -3.8%; BAZ2B inh: inconclusive; PLK1 PBD inh: -4.0%; G9a block: 50.1µM*; Sfp inh: 16.7%; HP1b binding inh: 40.4%

What do the screens show for `C=CCC1=C/C(=C\c2c(N)n3nc(CC(=O)N4CCCC4)sc3nc2=O)C=C(OC)C1=O`?
JMJD2A Tudor inh: -2.3%; BAZ2B inh: 79.4µM*; PLK1 PBD inh: -15.4%; G9a block: 20.1%[0.0925 µM]; Sfp inh: 5.5%; HP1b binding inh: 41.7%

How did COc1ccc(C(C)=O)cc1Cn1c(C)c(C(=O)NCc2cccc(C(F)(F)F)c2)sc1=O do in these assays?
PLK1 PBD inh: -8.8%

Results for CCCC(=O)Nc1ccccc1-c1nnn(CC(=O)Nc2ccc(OC)cc2)n1 ?
JMJD2A Tudor inh: -7.5%; BAZ2B inh: -0.6%; PLK1 PBD inh: -6.8%; G9a block: 1.5%[59 µM]; Sfp inh: 1.9%; HP1b binding inh: 16.6%

What do the screens show for `COc1ccccc1N1CCN(c2ccc(=O)n(CC(=O)O)n2)CC1`?
JMJD2A Tudor inh: -5.0%; G9a block: -28.8%[59 µM]; HP1b binding inh: 34.1%

Results for Cc1cccc(-n2c(SCC(=O)c3ccccc3)nnc2-c2ccc(Br)cc2)c1 ?
JMJD2A Tudor inh: -5.3%; BAZ2B inh: -0.4%; G9a block: 0.9%[59 µM]; HP1b binding inh: 33.8%

How did Cc1ccc(-c2nc3ncccn3c2NC2CCCCC2)o1 do in these assays?
JMJD2A Tudor inh: -22.0%[57.1 µM]; BAZ2B inh: -10.8%; PLK1 PBD inh: -20.2%; G9a block: inconclusive; Sfp inh: 44.7µM*; HP1b binding inh: -7.7%

How did COCCCN1C(=O)C(=O)/C(=C(/O)c2ccc(C)cc2)C1c1ccccc1 (centres undefined) do in these assays?
JMJD2A Tudor inh: inconclusive; BAZ2B inh: -7.8%; PLK1 PBD inh: -5.8%; G9a block: 50.1µM*; Sfp inh: 23.2%; HP1b binding inh: 2.0%

Results for CCOc1cc(C(=O)N=c2sccn2C)cc(Br)c1OC ?
JMJD2A Tudor inh: 8.6%; BAZ2B inh: -1.8%; PLK1 PBD inh: 0.7%; G9a block: 3.5%; Sfp inh: 9.2%; HP1b binding inh: 32.1%

Results for CC(=O)OC[C@@H]1O[C@@H](O/N=C2/C[C@@H](O)[C@@H](O)[C@@H]3[C@H]4C(=O)N(c5ccc(F)cc5F)C(=O)[C@@H]4CC[C@@H]23)[C@H](OC(C)=O)[C@H](OC(C)=O)[C@@H]1OC(C)=O ?
Sfp inh: 18.0%

What do the screens show for `O=C(COc1ccc2ccccc2c1)N/N=C/C1CC=CCC1` (centres undefined)?
JMJD2A Tudor inh: -13.7%; BAZ2B inh: -2.3%; PLK1 PBD inh: -4.2%; G9a block: -11.8%; Sfp inh: 5.5%; HP1b binding inh: 39.3%

Results for COc1ccc(/C(O)=C2/C(=O)C(=O)N(c3ccccn3)C2c2cccc(Cl)c2)cc1 (centres undefined) ?
JMJD2A Tudor inh: -30.8%; BAZ2B inh: -19.5%; PLK1 PBD inh: -12.6%; G9a block: 79.4µM*; Sfp inh: 27.1%; HP1b binding inh: 12.5%
